Test results published in PubChem BioAssay (EPA / NIEHS).
Several values for one entry are separate records, joined by “and”; a condition that tells them apart may be missing. Equal values may be shown once. Some compounds were tested as several samples or in several runs, with calls that do not always agree. Activity calls are given as the source filed them. How the source made its calls: active means hit-call score of the fitted dose curve at least 0.9, where 1 is the maximum; inactive means score below 0.9.

experiment: CCTE_Shafer_MEA_acute_burst_duration_mean: CCTE's Neural Acute Assay for Mean Burst Duration, Shafer Lab (AID 2284014);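 further: hits are decreases in mean burst duration relative to DMSO controls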
How it was run: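 Primary rat cortical neurons on 16-electrode MEA wells, treated on DIV 13 or 15 with compound (0.03-40 uM; ≥3 wells each). 40-min baseline and 40-min exposure recordings at 37 C; percent change in mean burst duration per well versus DMSO.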

| SMILES | outcome | AC50 |
| --- | --- | --- |
| CC(C)=CC1C(C(=O)OCN2C(=O)C3=C(CCCC3)C2=O)C1(C)C (stereo unspecified) | inactive |  |
| CC(COc1ccc(Oc2ccccc2)cc1)Oc1ccccn1 (stereo unspecified) |  | 20 µM (active) |
| CON=C(C(=O)OC)c1ccccc1CON=C(C)c1cccc(C(F)(F)F)c1 | inactive |  |
| CCc1cnc(C2=NC(C)(C(C)C)C(=O)N2)c(C(=O)O)c1 (stereo unspecified) | inactive |  |
| CC(C)N(C(=O)SCC(Cl)=C(Cl)Cl)C(C)C | inactive |  |
| COP(=O)(OC)C(O)C(Cl)(Cl)Cl (stereo unspecified) | inactive |  |
| Cc1ccn2nc(S(=O)(=O)Nc3c(F)cccc3F)nc2n1 | inactive |  |
| CC1=NNC(=O)N(/N=C/c2cccnc2)C1 | inactive |  |
| C[Si](Cn1cncn1)(c1ccc(F)cc1)c1ccc(F)cc1 | inactive |  |

experiment: CCTE_Shafer_MEA_acute_per_burst_spike_number_mean: CCTE's Neural Acute Assay for Average Number of Spikes Per Burst, Shafer Lab (AID 2284015);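 further: hits are decreases in mean spikes per burst versus baseline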
How it was run: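 Percent change in mean spikes per single-electrode burst is compared between a 40 min baseline and a 40 min recording with compound (0.03-40 uM). Cultures were rat cortical neurons on MEA plates at DIV 13 or 15, recorded at 37 C, with DMSO as the negative control.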

| SMILES | outcome | AC50 |
| --- | --- | --- |
| FC(F)C(F)(F)OCC(Cn1cncn1)c1ccc(Cl)cc1Cl (stereo unspecified) | inactive |  |
| C=C(C)[C@H]1Cc2c(ccc3c2O[C@@H]2COc4cc(OC)c(OC)cc4[C@@H]2C3=O)O1 | inactive |  |
| CC(=NC#N)N(C)Cc1ccc(Cl)nc1 | inactive |  |
| COc1cc(OC)nc(Sc2cccc(Cl)c2C(=O)O)n1 | inactive |  |
| CCCOCC(=Nc1ccc(Cl)cc1C(F)(F)F)n1ccnc1 |  | 2.02 µM (active) |
| CCc1cccc(C)c1N(C(=O)CCl)C(C)COC (stereo unspecified) | inactive |  |
| CC(C)[C@H](C(=O)O[C@H](C#N)c1cccc(Oc2ccccc2)c1)c1ccc(Cl)cc1 | inactive |  |
| CCOP(=S)(Oc1cnc(C(C)(C)C)nc1)OC(C)C (stereo unspecified) |  | 29.4 µM (active) |
| CN1COCN(Cc2cnc(Cl)s2)C1=N[N+](=O)[O-] | inactive |  |
| CCOC(=O)CC(SP(=O)(OC)OC)C(=O)OCC (stereo unspecified) | inactive |  |
| Nc1c(Cl)cc([N+](=O)[O-])cc1Cl | inactive |  |
| CSC1=N[C@@](C)(c2ccccc2)C(=O)N1Nc1ccccc1 | inactive | 27.1 µM (active) |
| C#CCC1=C(C)C(OC(=O)C2C(C=C(C)C)C2(C)C)CC1=O (stereo unspecified) | inactive |  |
| O=C(O)c1cc(Oc2ccc(C(F)(F)F)cc2Cl)ccc1[N+](=O)[O-] | inactive |  |
| C[N+]1(C)CCCCC1 | inactive |  |
| CN(C)NC(=O)CCC(=O)O | inactive |  |
| CCOP(=O)(NC(C)C)Oc1ccc(SC)c(C)c1 (stereo unspecified) | inactive |  |

| SMILES | outcome | AC50 |
| --- | --- | --- |
| CC[C@H](C)[C@H]1O[C@]2(C=C[C@@H]1C)C[C@@H]1C[C@@H](C/C=C(\C)[C@@H](O[C@H]3C[C@H](OC)[C@@H](O[C@H]4C[C@H](OC)[C@@H](NC)[C@H](C)O4)[C@H](C)O3)[C@@H](C)/C=C/C=C3\CO[C@@H]4[C@H](O)C(C)=C[C@@H](C(=O)O1)[C@]34O)O2 |  | 26.5 nM (active) and 1.5 µM (active) |
| N#CSCSC#N | inactive |  |
| CCOP(=S)(OCC)SCCSCC | inactive |  |
| COP(=O)(NC(C)=O)SC (stereo unspecified) | inactive | 0.124 µM (active) |
| CCOP(=S)(OCC)Oc1ccc2c(C)c(Cl)c(=O)oc2c1 |  | 3.98 µM (active) |
| O=[N+]([O-])c1cc(C(F)(F)F)c(Cl)c([N+](=O)[O-])c1Nc1ncc(C(F)(F)F)cc1Cl |  | 0.468 µM (active) |
| CNC(=O)ON=C(SC)C(=O)N(C)C | inactive |  |
| CN(C)[C@@H]1C(=O)C(C(N)=O)=C(O)[C@@]2(O)C(=O)C3=C(O)c4c(O)cccc4[C@@](C)(O)[C@H]3[C@H](O)[C@@H]12 | inactive |  |
| CC(C)=CC1C(C(=O)OCN2C(=O)C3=C(CCCC3)C2=O)C1(C)C (stereo unspecified) | inactive |  |
| CC(COc1ccc(Oc2ccccc2)cc1)Oc1ccccn1 (stereo unspecified) |  | 10.2 µM (active) |
| CON=C(C(=O)OC)c1ccccc1CON=C(C)c1cccc(C(F)(F)F)c1 |  | 0.767 µM (active) |
| CCc1cnc(C2=NC(C)(C(C)C)C(=O)N2)c(C(=O)O)c1 (stereo unspecified) | inactive |  |
| CC(C)N(C(=O)SCC(Cl)=C(Cl)Cl)C(C)C |  | 20 µM (active) and 8.68 µM (active) |
| COP(=O)(OC)C(O)C(Cl)(Cl)Cl (stereo unspecified) |  | 2.15 µM (active) |
| Cc1ccn2nc(S(=O)(=O)Nc3c(F)cccc3F)nc2n1 | inactive |  |
| CC1=NNC(=O)N(/N=C/c2cccnc2)C1 | inactive |  |
| C[Si](Cn1cncn1)(c1ccc(F)cc1)c1ccc(F)cc1 |  | 7.68 µM (active) |

experiment: CCTE_Shafer_MEA_acute_interburst_interval_mean: CCTE's Neural Acute Assay for Mean Interburst Interval, Shafer Lab (AID 2284016);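 further: percent change of mean interburst interval versus each well's own pre-dose baseline; curves fitted for decrease in interburst interval relative to DMSO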
How it was run: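 Percent change in mean single-electrode interburst interval was calculated per well from 40 min recordings before and after compound (0.03-40 uM). Recordings were made at 37 C on rat cortical cultures at DIV 13 or 15, with spikes detected at 8x rms threshold.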

| SMILES | outcome | AC50 |
| --- | --- | --- |
| FC(F)C(F)(F)OCC(Cn1cncn1)c1ccc(Cl)cc1Cl (stereo unspecified) | inactive |  |
| C=C(C)[C@H]1Cc2c(ccc3c2O[C@@H]2COc4cc(OC)c(OC)cc4[C@@H]2C3=O)O1 | inactive |  |
| CC(=NC#N)N(C)Cc1ccc(Cl)nc1 | inactive |  |
| COc1cc(OC)nc(Sc2cccc(Cl)c2C(=O)O)n1 | inactive |  |
| CCCOCC(=Nc1ccc(Cl)cc1C(F)(F)F)n1ccnc1 | inactive |  |
| CCc1cccc(C)c1N(C(=O)CCl)C(C)COC (stereo unspecified) | inactive |  |
| CC(C)[C@H](C(=O)O[C@H](C#N)c1cccc(Oc2ccccc2)c1)c1ccc(Cl)cc1 | inactive |  |
| CCOP(=S)(Oc1cnc(C(C)(C)C)nc1)OC(C)C (stereo unspecified) | inactive |  |
| CN1COCN(Cc2cnc(Cl)s2)C1=N[N+](=O)[O-] | inactive |  |
| CCOC(=O)CC(SP(=O)(OC)OC)C(=O)OCC (stereo unspecified) | inactive |  |
| Nc1c(Cl)cc([N+](=O)[O-])cc1Cl |  | 30.2 µM (active) |
| CSC1=N[C@@](C)(c2ccccc2)C(=O)N1Nc1ccccc1 | inactive |  |
| C#CCC1=C(C)C(OC(=O)C2C(C=C(C)C)C2(C)C)CC1=O (stereo unspecified) | inactive |  |
| O=C(O)c1cc(Oc2ccc(C(F)(F)F)cc2Cl)ccc1[N+](=O)[O-] | inactive |  |
| C[N+]1(C)CCCCC1 | inactive |  |
| CN(C)NC(=O)CCC(=O)O | inactive |  |
| CCOP(=O)(NC(C)C)Oc1ccc(SC)c(C)c1 (stereo unspecified) | inactive |  |

| SMILES | outcome | AC50 |
| --- | --- | --- |
| CC[C@H](C)[C@H]1O[C@]2(C=C[C@@H]1C)C[C@@H]1C[C@@H](C/C=C(\C)[C@@H](O[C@H]3C[C@H](OC)[C@@H](O[C@H]4C[C@H](OC)[C@@H](NC)[C@H](C)O4)[C@H](C)O3)[C@@H](C)/C=C/C=C3\CO[C@@H]4[C@H](O)C(C)=C[C@@H](C(=O)O1)[C@]34O)O2 |  | 26.1 nM (active) and 2.28 µM (active) |
| N#CSCSC#N |  | 30.5 µM (active) |
| CCOP(=S)(OCC)SCCSCC | inactive |  |
| COP(=O)(NC(C)=O)SC (stereo unspecified) | inactive | 0.0544 µM (active) |
| CCOP(=S)(OCC)Oc1ccc2c(C)c(Cl)c(=O)oc2c1 |  | 4.19 µM (active) |
| O=[N+]([O-])c1cc(C(F)(F)F)c(Cl)c([N+](=O)[O-])c1Nc1ncc(C(F)(F)F)cc1Cl |  | 1.14 µM (active) |
| CNC(=O)ON=C(SC)C(=O)N(C)C | inactive |  |
| CN(C)[C@@H]1C(=O)C(C(N)=O)=C(O)[C@@]2(O)C(=O)C3=C(O)c4c(O)cccc4[C@@](C)(O)[C@H]3[C@H](O)[C@@H]12 | inactive |  |
| CC(C)=CC1C(C(=O)OCN2C(=O)C3=C(CCCC3)C2=O)C1(C)C (stereo unspecified) | inactive |  |
| CC(COc1ccc(Oc2ccccc2)cc1)Oc1ccccn1 (stereo unspecified) | inactive |  |
| CON=C(C(=O)OC)c1ccccc1CON=C(C)c1cccc(C(F)(F)F)c1 |  | 4.19 µM (active) |
| CCc1cnc(C2=NC(C)(C(C)C)C(=O)N2)c(C(=O)O)c1 (stereo unspecified) | inactive |  |
| CC(C)N(C(=O)SCC(Cl)=C(Cl)Cl)C(C)C | inactive | 11.9 µM (active) |
| COP(=O)(OC)C(O)C(Cl)(Cl)Cl (stereo unspecified) | inactive |  |
| Cc1ccn2nc(S(=O)(=O)Nc3c(F)cccc3F)nc2n1 | inactive |  |
| CC1=NNC(=O)N(/N=C/c2cccnc2)C1 | inactive |  |
| C[Si](Cn1cncn1)(c1ccc(F)cc1)c1ccc(F)cc1 | inactive |  |
